# Assay results published in PubChem BioAssay (EPA / NIEHS).
# Records with an inconclusive call do not appear. Active and inactive are the calls of the source. How the source made its calls, unless noted: active means hit-call score of the fitted dose curve at least 0.9, where 1 is the maximum; inconclusive means response in the unintended direction; inactive means score below 0.9.
# What was measured:
# [1] = CCTE_Mundy_HCI_hNP1_Casp3_7: CCTE's Caspase-Glo 3/7 Assay in human neuroprogenitor cells for Apoptosis, Mundy Lab (AID 2284240; active means hit-call score of the fitted dose curve at least 0.9, where 1 is the maximum; inactive means score below 0.9)
# Procedure, shortened: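 Neuroepithelial-lineage stem cells from WA09 embryonic cells were treated with chemicals after 40–44 h of culture. Twenty-four hours later, caspase-3/7 activation was detected luminescently after a 30 min room-temperature reagent step, with DMSO as baseline.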
# [2] = CCTE_Mundy_HCI_Cortical_Synap_Neur_Matur_NeuronCount: CCTE's Synaptogenesis and Neurite Maturation Assay in rat cortical cells for Neuron Count, Mundy Lab (AID 2284242);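 on AC50: hits reduce neuron count versus DMSO baseline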
# Procedure, shortened: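 Neuron counts come from automated high-content imaging of Hoechst nuclei and MAP2/synaptophysin immunostaining at DIV 12, with loss of signal judged against DMSO. Cultures of rat cortical cells had glial growth arrested by AraC at DIV 5; chemical exposure began DIV 7.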
# [3] = IUF_NPC2c_oligodendrocyte_migration_120hr: Leibniz Research Institute for Environmental Medicine (IUF) 120-hour Neural Progenitor Cell Migration Assay for Oligodendrocyte Migration (NPC2c) (AID 2284297; active means hit-call score of the fitted dose curve at least 0.9, where 1 is the maximum; inactive means score below 0.9;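 further: O4-positive oligodendrocyte migration distance divided by radial glia migration distance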)
# Procedure, shortened: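 Primary hNPC spheres migrating on extracellular matrix, exposed five days to a 7-point dilution series with solvent control. Oligodendrocyte migration was scored by high-content imaging of O4 immunostaining and expressed relative to radial glia distance.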
# [4] = IUF_NPC2a_radial_glia_migration_120hr: Leibniz Research Institute for Environmental Medicine (IUF) 120-hour Neural Progenitor Cell Migration Assay for Radial Glia Migration (NPC2a) (AID 2284298; active means hit-call score of the fitted dose curve at least 0.9, where 1 is the maximum; inactive means score below 0.9)
# Procedure, shortened: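 In this multiplexed test, fetal hNPC spheres migrate radially on poly-D-lysine/laminin in N2 medium (37C, 5% CO2, pH 7.2-7.6) under continuous compound exposure over five days. Migration is scored at 120 h from automated Hoechst nuclear imaging.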
# [5] = IUF_NPC2a_radial_glia_migration_72hr: Leibniz Research Institute for Environmental Medicine (IUF) 72-hour Neural Progenitor Cell Migration Assay for Radial Glia Migration (NPC2a) (AID 2284299; active means hit-call score of the fitted dose curve at least 0.9, where 1 is the maximum; inactive means score below 0.9)
# Procedure, shortened: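 Radial glia migration (µm, sphere core edge to migration front, four directions averaged) from brightfield images at 72 h; hNPC spheres differentiating on PDL/laminin in N2 medium, compound exposure at 7 concentrations from plating.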
# [6] = IUF_NPC2b_neuronal_migration_120hr: Leibniz Research Institute for Environmental Medicine (IUF) 120-hour Neural Progenitor Cell Migration Assay for Neuron Migration (NPC2b) (AID 2284300; active means hit-call score of the fitted dose curve at least 0.9, where 1 is the maximum; inactive means score below 0.9)
# Procedure, shortened: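 Neurons identified by TUBB3 immunostaining and Hoechst nuclei; migration distance measured automatically on fixed wells at 120 h, normalized to glia migration. Exposure spanned five days of differentiation in N2 medium, seven test concentrations.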
# [7] = IUF_NPC3_neuronal_differentiation_120hr: Leibniz Research Institute for Environmental Medicine (IUF) 120-hour Neuronal Differentiation Assay (NPC3) (AID 2284301; active means hit-call score of the fitted dose curve at least 0.9, where 1 is the maximum; inactive means score below 0.9)
# Procedure, shortened: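 Neuronal differentiation of primary human neural progenitors measured by high-content imaging: percent TUBB3+ of Hoechst+ nuclei within migrated area at 120 h, seven-point serial dilution plus solvent control, gain or loss relative to DMSO.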
# [8] = IUF_NPC4_neurite_length_120hr: Leibniz Research Institute for Environmental Medicine (IUF) 120-hour Neuronal Morphology Assay for Neurite Length (NPC4) (AID 2284302; active means hit-call score of the fitted dose curve at least 0.9, where 1 is the maximum; inactive means score below 0.9)
# Procedure, shortened: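 Neurons from differentiating human fetal neural progenitor spheres are scored for average neurite length after five days of compound exposure. Fitting uses DMSO as negative control.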
# [9] = IUF_NPC5_oligodendrocyte_differentiation_120hr: Leibniz Research Institute for Environmental Medicine (IUF) 120-hour Oligodendrocyte Differentiation Assay (NPC5) (AID 2284304);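 further: primary human fetal neural progenitor spheres plated to migrate and differentiate; share of O4-positive cells among Hoechst nuclei found by CNN image analysis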
# Procedure, shortened: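 Human primary NPC neurospheres migrating and differentiating on laminin for 120 h under continuous compound exposure (serial dilution, solvent control). Endpoint: percent O4+ oligodendrocytes among Hoechst nuclei, detected by CNN image analysis, with DMSO as negative control.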
# [10] = IUF_NPC4_neurite_area_120hr: Leibniz Research Institute for Environmental Medicine (IUF) 120-hour Neuronal Morphology Assay for Neurite Area (NPC4) (AID 2284305)
# Procedure, shortened: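 Endpoint at 120 h: automated imaging of TUBB3/Hoechst-stained differentiating human neural progenitor spheres, neurite area per neuron from skeletonization. DMSO solvent control, not above 0.1%, set the baseline; medium was half-replaced on day 3.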
# [11] = IUF_NPC2-5_cytotoxicity_72hr: Cytotoxicity Assessment at 72 hours in the Leibniz Research Institute for Environmental Medicine (IUF) Neural Progenitor Cell Migration and Differentiation Assay for Cytotoxicity (NPC2-5) (AID 2284306);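 further: LDH release into supernatant measured by resorufin fluorescence marking membrane damage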
# Procedure, shortened: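 Primary human neural progenitor spheres migrate and differentiate on laminin. Compound is present from the start of differentiation, with DMSO kept at or below 0.1%. At 72 h, supernatant LDH is quantified fluorometrically, with values fitted in the positive direction.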
# [12] = IUF_NPC2-5_cytotoxicity_120hr: Cytotoxicity Assessment at 120 hours in the Leibniz Research Institute for Environmental Medicine (IUF) Neural Progenitor Cell Migration and Differentiation Assay (NPC2-5) (AID 2284307);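 on AC50: LDH released into supernatant as membrane damage marker via resorufin fluorescence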
# Procedure, shortened: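 Fluorescence (RFU) from LDH-driven resazurin reduction in medium supernatants measured loss of membrane integrity after 120 h of compound exposure of differentiating primary human neural progenitor spheres on an extracellular matrix.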
# [13] = IUF_NPC2-5_cell_number_120hr: Cell Number Assessment at 120 hours in the Leibniz Research Institute for Environmental Medicine (IUF) Neural Progenitor Cell Migration and Differentiation Assay (NPC2-5) (AID 2284308; active means hit-call score of the fitted dose curve at least 0.9, where 1 is the maximum; inactive means score below 0.9;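 further: count of Hoechst-stained nuclei in migration zone around plated human neural progenitor spheres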)
# Procedure, shortened: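 Cell number is taken as all Hoechst-positive nuclei detected in the area into which cells migrate out of the sphere, scored at 120 h and referenced to DMSO solvent control, which was kept at no more than 0.1%.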
# [14] = IUF_NPC2-5_viability_120hr: Viability Assessment at 120 hours in the Leibniz Research Institute for Environmental Medicine (IUF) Neural Progenitor Cell Migration and Differentiation Assay (NPC2-5) (AID 2284312; active means hit-call score of the fitted dose curve at least 0.9, where 1 is the maximum; inactive means score below 0.9)
# Procedure, shortened: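 Human fetal (GW 16-19) neural progenitor spheres of 0.3 mm were plated on poly-D-lysine/laminin in N2 differentiation medium and exposed from day 0 for 120 h, with half-medium refresh at day 3. Viability was read as alamar blue resazurin-to-resorufin fluorescence against DMSO.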
# [15] = CCTE_Mundy_HCI_hNP1_CellTiter: CCTE's Cell Titer-Glo 2 Assay in human neuroprogenitor cells for Viability, Mundy Lab (AID 2284241);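 on AC50: a hit is a drop in ATP luminescence versus DMSO meaning reduced viability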
# Procedure, shortened: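 Measures ATP content in human neural progenitors derived from WA09 embryonic cells. Read-out at 26.5 hours after dosing, with DMSO serving as the negative control and baseline.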
# [16] = VALA_TUBHUV_Agonist_CellCount: Viability Assessment in the VALA Sciences human Umbilical Vein Endothelial Tubule Formation (TUBHUV) Agonism Assay (AID 2284309)
# Procedure, shortened: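 Viability endpoint by fluorescent imaging of fixed nuclear/CD31-stained HUVEC–HDF co-cultures. Readout is cell count, fitted upward against 0.1% DMSO. Compound exposure was 72 h in 10 ng/ml VEGF, after 3-day co-culture priming.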
# [17] = VALA_TUBHUV_Antagonist_CellCount: Viability Assessment in the VALA Sciences human Umbilical Vein Endothelial Tubule Formation (TUBHUV) Antagonism Assay (AID 2284310)
# Procedure, shortened: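 Read-out is imaged cell count after nuclear and CD31 staining, fitted against 0.1% DMSO vehicle. Compounds were added for 3 days, in 10 ng/ml VEGF assay medium, to HUVEC–HDF co-cultures pre-grown 3 days.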
# [18] = VALA_TUBIPS_Antagonist_TubuleLength: VALA Sciences human iPS-derived Endothelial Tubule Formation (TUBIPS) Antagonist Assay (AID 2284313)
# Procedure, shortened: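 Tubule length was quantified by high-content imaging of CD31- and nuclear-stained cells, with 0.1% DMSO as neutral and 100 uM suramin as inhibition control. Compounds were applied for 3 days, in 10 ng/ml VEGF, to cultures pre-grown 3 days.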
# [19] = VALA_MIGHUV2_CellCount: Viability Assessment in the VALA Sciences human Umbilical Vein Endothelial Cell Migration (MIGHUV) Assay, Area of Scratch Wound after Recovery (AID 2284314)
# Procedure, shortened: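 Viability read-out: Hoechst-stained nuclei counted by fluorescence imaging after a 24 h recovery period in fixed, scratched HUVEC plates. Compound was dosed within 30 min of scratching at six concentrations (triplicate); DMSO at 0.1 % served as baseline.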
# [20] = VALA_TUBIPS_Agonist_TubuleLength: VALA Sciences human iPS-derived Endothelial Tubule Formation (TUBIPS) Agonism Assay (AID 2284311)
# Procedure, shortened: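 Agonist-mode readout is the gain in imaged tubule length versus DMSO baseline. It was measured by fluorescence high-content imaging 72 h after dosing human iPSC-derived endothelial cells.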
structure (smiles),measurement,setting,value
O=C1NC(=O)C(c2ccccc2)(c2ccccc2)N1,outcome,[1],inactive
same,outcome,[2],inactive
same,outcome,[3],inactive
same,outcome,[4],inactive
same,outcome,[5],inactive
same,outcome,[6],inactive
same,outcome,[7],inactive
same,outcome,[8],inactive
same,outcome,[9],inactive
same,outcome,[10],inactive
same,outcome,[11],inactive
same,outcome,[12],inactive
same,outcome,[13],inactive
same,outcome,[14],inactive
CN(C)CCCN1c2ccccc2Sc2ccc(Cl)cc21,AC50,[1],11.6 µM (active)
same,AC50,[15],24.7 µM (active)
same,AC50,[2],13.7 µM (active)
same,AC50,[3],16.1 µM (active)
same,AC50,[4],14.2 µM (active)
same,AC50,[5],15.1 µM (active)
same,AC50,[6],15 µM (active)
same,AC50,[7],7.59 µM (active)
same,AC50,[8],6.02 µM (active)
same,AC50,[9],0.756 µM (active)
same,AC50,[10],8.38 µM (active)
same,AC50,[11],15.3 µM (active)
same,AC50,[12],5.75 µM (active)
same,AC50,[13],12.8 µM (active)
same,AC50,[14],10.9 µM (active)
Nc1nc(Cl)nc2c1ncn2[C@H]1C[C@H](O)[C@@H](CO)O1,AC50,[16],1.56 µM (active)
same,outcome,[17],inactive
same,AC50,[18],1.78 µM (active)
same,AC50,[19],2.48 µM (active)
OCC(O)CO,outcome,[1],inactive
same,outcome,[15],inactive
same,outcome,[3],inactive
same,outcome,[4],inactive
same,outcome,[5],inactive
same,outcome,[6],inactive
same,outcome,[7],inactive
same,outcome,[8],inactive
same,outcome,[9],inactive
same,outcome,[10],inactive
same,outcome,[11],inactive
same,outcome,[12],inactive
same,outcome,[13],inactive
same,outcome,[14],inactive
CCCCC(CC)COP(=O)(OCC(CC)CCCC)OCC(CC)CCCC (centres undefined),outcome,[16],inactive
same,outcome,[17],inactive
same,outcome,[19],inactive
O=C1OC(c2ccc(O)cc2)(c2ccc(O)cc2)c2ccccc21,outcome,[16],inactive
same,outcome,[17],inactive
same,outcome,[20],inactive
COC(=O)[C@H]1[C@H]2C[C@@H]3c4[nH]c5cc(OC)ccc5c4CCN3C[C@H]2C[C@@H](OC(=O)c2cc(OC)c(OC)c(OC)c2)[C@@H]1OC,outcome,[16],inactive
same,outcome,[20],inactive
same,outcome,[19],inactive
CC(=O)CC(c1ccccc1)c1c(O)c2ccccc2oc1=O (centres undefined),outcome,[1],inactive
same,outcome,[2],inactive
same,outcome,[3],inactive
same,outcome,[4],inactive
same,outcome,[5],inactive
same,outcome,[6],inactive
same,outcome,[7],inactive
same,outcome,[8],inactive
same,outcome,[9],inactive
same,outcome,[10],inactive
same,outcome,[11],inactive
same,outcome,[12],inactive
same,outcome,[13],inactive
same,outcome,[14],inactive
Cc1ccc(-c2cc(C(F)(F)F)nn2-c2ccc(S(N)(=O)=O)cc2)cc1,outcome,[16],inactive
same,outcome,[17],inactive
same,outcome,[20],inactive
same,outcome,[19],inactive
